Bioassay records (PubChem BioAssay)
Shown are actives, neighbours in structure and some others; about 3.6% of the full set was active somewhere.
TRHR enhancer-1 – TRH receptor (human) allosteric enhancement; enhancement, % at 2 µM; P34981; AID 493056; actives 0.66% (n = 360,000); TRHR cells, fluo-8 calcium fluorescence, EC20 TRH enhancement; in the data active = enhancement above about 30%; also: 0% is about no effect
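TRHR-expressing cells loaded with fluo-8 calcium dye were read kinetically (ex 480/em 530) during compound addition, then stimulated with an EC20 of TRH (10 nM final). Enhancement of the Gq-mediated intracellular calcium response was scored.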
D1 antag – blocks dopamine activation of the human D1 receptor | actives 3.2% (n = 360,000) | P21728 | AID 504652 | HEK293 TREx D1 cells, calcium flux, dopamine EC80; hits give low values | activity change, negative = inhibition, % at 10 µM; in the data active = activity change below about -30%; also: % is scaled to controls: 0 for no effect and ±100 for the full control effect
Target sequence (P21728 whole entry, looked up): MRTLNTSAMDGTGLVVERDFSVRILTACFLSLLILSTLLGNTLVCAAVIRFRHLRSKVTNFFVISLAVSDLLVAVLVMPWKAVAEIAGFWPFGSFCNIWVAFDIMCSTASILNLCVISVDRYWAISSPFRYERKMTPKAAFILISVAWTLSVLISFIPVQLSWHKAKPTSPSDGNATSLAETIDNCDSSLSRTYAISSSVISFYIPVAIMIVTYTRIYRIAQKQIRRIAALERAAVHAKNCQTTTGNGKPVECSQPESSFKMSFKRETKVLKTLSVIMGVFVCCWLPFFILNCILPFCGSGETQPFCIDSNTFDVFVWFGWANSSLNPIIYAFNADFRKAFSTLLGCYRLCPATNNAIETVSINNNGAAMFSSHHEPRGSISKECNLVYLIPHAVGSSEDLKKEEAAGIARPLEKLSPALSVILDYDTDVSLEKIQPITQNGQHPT
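Tetracycline-induced HEK293 Trex D1 cells, force-coupled to calcium, dye-loaded; compounds added and read 180 s, then EC80 dopamine added and calcium flux tracked kinetically another 180 s.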
D1 potentiator – potentiators of human D1 dopamine receptor; HEK293 TREx D1 cells, calcium flux, dopamine EC20 potentiation; potentiation, % at 10 µM; actives 0.036% (n = 360,000); AID 504651; in the data active = potentiation above about 30%; also: 0% is about no effect
D1 agonist – human D1 receptor agonism | actives 1% (n = 360,000) | activation, % at 2 µM | P21728 | HEK293 T-REx D1 cells, calcium flux, agonist mode; in the data active = activation above about 30%; also: 0% is about no effect
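Agonism was scored from calcium flux recorded over 180 s (1 read/s) after pintool compound addition, following a 10-cycle baseline. Cells were inducible force-coupled HEK293 TREx D1, plated overnight at 30 C and loaded with no-wash calcium dye.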
LDHA inh – LDHA (human) enzyme inhibition; activity change, % (values are at about 110 or 230 µM); purified LDHA, NADH/diaphorase-resazurin fluorescence; hits give low values; AID 1347041; actives 0.15% (n = 480,000); in the data active = activity change below about -30%; inconclusive = mostly about -25% to -30%;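 also: plate controls were DMSO wells for no effect and wells without enzyme for full effect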
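Human LDH5 (2 nM) was incubated with 0.06 mM NADH and 0.2 mM pyruvate for 5 min at room temperature in Tris pH 7.4. Remaining NADH was coupled through diaphorase/resazurin, and resorufin fluorescence was read at 0 and 20 min.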
TRHR agonist-1 – activates the human TRH receptor | P34981 | TRHR cells, calcium flux fluo-8, FDSS agonist mode | activation, % at 2 µM | actives 0.18% (n = 360,000) | AID 493084; in the data active = activation above about 30%; also: 0% is about no effect
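Agonist-mode FDSS calcium read (Ex 480/Em 530, 1 s cycles) in 1536-well TRHR cells with fluo-8 dye, after 10-cycle baseline and 23 nL compound addition; TRH at EC20 (10 nM final) added afterwards for the enhancer phase.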
TRHR enhancer-2 – confirmation of human TRH receptor allosteric enhancers; shares compounds with TRHR enhancer-1; TRH receptor cell assay, enhancer confirmation qHTS; activity change, negative = inhibition, % at 46.1 µM; 970 tested, under 10 active; AID 493076;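 also: compound effect scored on response to added TRH at EC20 of 10 nM; 0% is about no effect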
TRHR agonist-2 – confirmation of human TRH receptor agonists | shares compounds with TRHR enhancer-1 | TRHR-expressing cells, agonist activation read-out | Potency, µM (titrated, usually from 46.1 µM), for the others: at the highest dose activation, most hits filed as activators | actives 8% (n = 970); also: potency is read from the fitted curve at half-maximal effect; 0% is about no effect; nearly all actives have a fitted effect of over 75% in size
Active calls of the source: *; u = inconclusive; x = no result shown. Unless noted, calls follow the shape of the dose curve; as a rule, active = well fitted curve in the direction sought with a large enough effect; inconclusive = small, poorly fitted or top-dose-only effect, or another doubt; inactive = no such curve, though single readings can be large; an effect the other way counts as inactive or inconclusive.

SMILES | TRHR enhancer-1 | D1 antag | D1 potentiator | D1 agonist | LDHA inh | TRHR agonist-1 | TRHR enhancer-2 | TRHR agonist-2
OC(CCCC(O)c1ccccc1)c1ccccc1 (stereo not drawn) | x | x | x | x | -5.5 | x | x | x
N=C1/C(=C\c2coc3ccc(O)cc3c2=O)C(=O)N=C2SC=CN12 | 2.6 | -12.7 | -2.1 | 131.6* | 22.4 | 59.4* | 0.0 | 9.2µM*
CSC(C)C(=O)Nc1ccc(Br)c(C)c1 (stereo not drawn) | x | x | x | x | 4.2 | x | x | x
COc1ccc(/C=C2\SC(=O)N(CCC(=O)Nc3ccccc3)C2=O)cc1OC | 57.3* | 1.7 | -4.0 | 0.6 | -7.0 | 0.1 | -3.5 | 4.3%
O=C(O)c1ccccc1Sc1ncnc2sc3c(c12)CCC3 | 43.3* | 18.3 | -1.8 | 1.7 | -1.5 | -0.3 | -3.8 | -0.4%
CC1(C)CC2(C)OC(=O)OC2(C)c2ccccc21 (stereo not drawn) | x | x | x | x | -8.1 | x | x | x
O=C(CCc1c[nH]c2ccccc12)N1CCCC1 | -5.3 | -4.6 | -2.1 | 6.5 | -8.4 | -0.4 | x | x
CC(NC(=O)CN1CCN(S(=O)(=O)c2ccc3ccccc3c2)CC1)c1cccs1 (stereo not drawn) | x | x | x | x | 14.8 | x | x | x
CC(=O)c1ccc(N2CCN(c3ccc(S(=O)(=O)NCCN(C)C)cc3[N+](=O)[O-])CC2)cc1 | 1.1 | -15.4 | -2.5 | 17.1 | -1.6 | 2.9 | x | x
Cc1cc2oc(C(=O)NCC(c3ccco3)N3CCCC3)cc(=O)c2cc1Cl (stereo not drawn) | x | x | x | x | 0.9 | x | x | x
CCOc1cc(/C=C2/SC(=S)N(CC3CCCO3)C2=O)ccc1O (stereo not drawn) | 5.1 | 2.0 | 6.8 | 67.8* | -5.8 | 43.2* | u | 16.4µM*
O=C1CCSc2ccc(C(=O)Nc3ccc(Oc4ccccc4)cc3)cc2N1 | x | x | x | x | -0.9 | x | x | x
Nc1cccc(C(=O)NCc2cccnc2)c1 | x | x | x | x | 10.7 | x | x | x
Cc1cccc(-n2c(N)cc(=O)nc2SCC(=O)Nc2ccccc2)c1 | 45.2* | 10.3 | 8.5 | 3.2 | 1.6 | 0.7 | -5.2 | u
CCCc1cc(=O)[nH]c(SCC(=O)CSc2nc(CCC)cc(=O)[nH]2)n1 | 5.3 | 16.2 | -5.8 | 1.3 | -1.1 | 0.2 | x | x
N#Cc1nc(-c2ccc(Cl)cc2)oc1NCc1ccc(F)cc1 | x | x | x | x | 0.5 | x | x | x
COc1ccc(C[C@H]2CN3C(=NC[C@@H]3Cc3ccc(O)cc3)N2CCNC(=O)c2ccc(C)c(Br)c2)cc1 | 3.6 | 2.7 | -5.0 | -3.5 | -9.8 | 0.0 | x | x
COc1cc(/C=C2\SC(=S)N(NS(=O)(=O)c3ccc(C)cc3)C2=O)ccc1O | -4.5 | -9.0 | 3.7 | 81.6* | -9.7 | 36.0* | -3.2 | u
CN(C)c1ccc(-c2sc(Nc3ccccc3)n[n+]2-c2ccc(F)cc2)cc1 | 20.3 | 4.3 | -8.1 | 0.2 | -1.8 | -2.0 | x | x
Fc1ccc(CNc2ncccn2)cc1 | 41.9* | -13.5 | 9.2 | -0.9 | -5.2 | -0.6 | 1.6 | -0.7%
Cc1c(O)c(S(=O)(=O)c2ccccc2)c(=O)n(-c2ccccc2)c1-c1ccccc1 | -0.5 | -13.2 | 0.4 | 1.8 | 2.9 | -0.2 | x | x
Cc1ccc2nc(CSc3nnc4ccccn34)cc(=O)n2c1 | 50.7* | -18.3 | 1.4 | 8.1 | -5.5 | 0.4 | -7.2 | -0.8%
Cc1sc2ncnc(N(C)Cc3cccs3)c2c1C | -1.0 | -1.7 | -4.3 | 0.6 | -3.5 | -1.0 | x | x
COc1cc(/C=C2\SC(=S)N(NC(=O)c3ccc(O)c(OC)c3)C2=O)ccc1O | 3.3 | 26.2 | 5.4 | 73.3* | -9.1 | 45.2* | 4.6 | u
C=CCn1c(=O)c2ccccc2n2c(SC(C)C(N)=O)nnc12 (stereo not drawn) | 45.1* | -5.8 | -6.1 | 2.4 | -0.8 | -0.5 | -1.4 | -0.6%
O=C(Nc1ccc2ncccc2c1)c1ccccc1Br | -2.1 | 1.2 | 0.1 | 0.8 | 2.9 | -0.2 | x | x
O=C(CCc1ncc(-c2ccc(F)cc2)o1)Nc1cccc(C(=O)NC2CC2)c1 | x | x | x | x | -2.2 | x | x | x
Cn1c(-c2ccc3ccccc3n2)nc2cnccc21 | 53.7* | 8.8 | -5.5 | 2.0 | -2.1 | -1.3 | u | -0.4%
C=CCNC(=O)c1c(N)n(-c2cccc(S(N)(=O)=O)c2)c2nc3ccccc3nc12 | 43.0* | -13.9 | 1.6 | 9.3 | -2.0 | 0.5 | -2.9 | u
